# Source: PubChem BioAssay
# Values joined by “and” are separate entries in the source; they are usually repeats but may differ in a detail not shown here. Equal values may be shown once. Results filed as inconclusive are left out. Active and inactive are the calls of the source. Unless noted, no cut-off is given here; in the data, nearly all actives have AC50 up to about 26 µM.
# What was measured:
# [1] = growth inhibition of DIPG glioma cells, dose response, cell-based, SU-DIPG-XVII, MIPE5.0, CellTiter-Glo, qHTS (AID 1347060); conditions: SU-DIPG-XVII viability, CellTiter-Glo ATP luminescence;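 for AC50: cells exposed to compound for 48 hours before viability readout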
# [2] = growth inhibition of DIPG glioma cells, dose response, cell-based, JHH-DIPG-1, MIPE4.0, CellTiter-Glo, qHTS (AID 1347062; cut-off not given, nearly all actives have AC50 up to about 27 µM;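 note: cells exposed to compound for two days before readout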); conditions: JHH-DIPG-1 viability, CellTiter-Glo ATP luminescence
# [3] = growth inhibition of DIPG glioma cells, dose response, cell-based, SU-DIPG-IV, MIPE4.0, CellTiter-Glo, qHTS (AID 1347063; cut-off not given, nearly all actives have AC50 up to about 30 µM;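 note: compound exposure lasted 48 hours before the viability readout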); conditions: SU-DIPG-IV viability, CellTiter-Glo ATP luminescence
# [4] = growth inhibition of DIPG glioma cells, dose response, cell-based, SU-DIPG-XIII, MIPE5.0, CellTiter-Glo, qHTS (AID 1347064; cut-off not given, nearly all actives have AC50 up to about 23 µM;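 for AC50: cells exposed to compound for 48 hours before the viability read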); conditions: SU-DIPG-XIII viability, CellTiter-Glo ATP luminescence
# [5] = viability loss in pontine glioma line – cell-based, SU-DIPG-XXV, MIPE5.0, CellTiter-Glo, qHTS, dose response (AID 1347065); conditions: CellTiter-Glo ATP luminescence;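 note: cells exposed to compound for 48 hours before ATP readout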
# [6] = JHH-DIPG-1 glioma cell viability, MIPE5.0 library, CellTiter-Glo luminescence, qHTS (AID 1347067); conditions: JHH-DIPG-1 glioma viability, CellTiter-Glo ATP luminescence;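 note: cells exposed to compound for 48 hours before readout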
# [7] = SU-DIPG-XXV glioma cell viability, MIPE5.0 library, qHTS (AID 1347068; cut-off not given, nearly all actives have IC50 up to about 30 µM;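 for IC50: cells exposed to compound for 48 hours before viability readout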)
# [8] = sensitizers of A549 cells to miR-34 induction, primary screen, imaging, A549 dox-inducible miR-34, nuclei and caspase counts (AID 1347080;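 active = compounds whose cell count with miR-34 switched on is under 0.7 times the count with it off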); conditions: A549 miR-34 inducible, Hoechst nuclei count, 48 h
# [9] = survival rescue of mitochondrial mutant cells in low glucose, primary screen, MELAS cybrids, Rieske KO mouse fibroblasts, CellTiter-Glo (AID 1508586;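 active = mean z-score across replicates of 1.96 or higher in either the MELAS or the Rieske mutant cell line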;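 note: z relative to plate mean and SD of compound and empty wells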)
# [10] = LFS_MB_P medulloblastoma growth inhibition, cell-based, chromothripsis tumors, cisplatin or BGB combos (AID 1671449; in the data active = inhibition above about 80%;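 note: cells exposed for 96 hours; 0% = vehicle DMSO and 100% = killing by high DMSO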); conditions: LFS_MB_P medulloblastoma cells
# [11] = HDN33 neuroblastoma growth inhibition, cell-based, chromothripsis tumors, cisplatin or BGB combos (AID 1671450; in the data active = inhibition above about 80%;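 note: cells exposed to compound for four days; 0% = vehicle DMSO and 100% = cell killing by high DMSO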); conditions: HDN33 neuroblastoma cells, stronger effect = higher value
# [12] = ICB984 medulloblastoma cell growth inhibition, synergistic combos for chromothripsis tumors, cisplatin or BGB combos (AID 1671451; call rule not given here;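 note: cells exposed for 96 hours before readout; 0% = vehicle DMSO and 100% = killing by high DMSO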); conditions: ICB984 medulloblastoma cells, drug combinations, stronger effect = higher value
# [13] = HTB85 osteosarcoma cell growth inhibition, synergistic combos for chromothripsis tumors, BGB or cisplatin IC20 combos (AID 1671453; in the data active = inhibition above about 80%;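 note: cells exposed for 96 hours before readout; 0% = vehicle DMSO and 100% = high DMSO killing control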); conditions: HTB85 osteosarcoma cells, drug combinations, stronger effect = higher value
# [14] = MDA-MB-436 breast carcinoma cell growth inhibition, synergistic combos for chromothripsis tumors, BGB or cisplatin combos (AID 1671458; call rule not given here;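 note: cells exposed for 96 hours; 0% = vehicle DMSO and 100% = killing by high DMSO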); conditions: MDA-MB-436 breast carcinoma growth inhibition, drug combinations, stronger effect = higher value
# [15] = growth inhibition of BT084 medulloblastoma cells, cell-based, ICGC_MB145, cisplatin and BGB IC40 combos (AID 1671461; in the data active = inhibition above about 80%;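 note: cells exposed to drugs for 96 hours; 0% = vehicle DMSO and 100% = high DMSO full killing control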); conditions: drug combinations, stronger effect = higher value
# [16] = growth inhibition of RCMB18 medulloblastoma cells, cell-based, cisplatin and BGB IC40 combos (AID 1671462; in the data active = inhibition above about 80%;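 note: cells exposed to compound for four days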); conditions: stronger effect = higher value
# [17] = stronger effect = lower value, cell number ratio, induced over uninduced
# [18] = measured here: relative caspase fold change +Dox/-Dox
# [19] = measured here: total cells with miR-34 induction, stronger effect = lower value
# [20] = measured here: total cells without miR-34 induction
# [21] = MELAS cybrid survival, CellTiter-Glo 48 h, stronger effect = higher value
# [22] = Rieske KO mouse fibroblast survival, CellTiter-Glo 72 h
compound,measurement,setting,value
CC(C)c1nn(-c2c(Cl)cccc2Cl)c2nc(Cc3ccc(OCCO)cc3)[nH]c(=O)c12,AC50,[1],41.7 nM (active)
same,AC50,[2],118 nM (active)
same,AC50,[3],83.3 nM (active)
same,AC50,[4],46.8 nM (active)
same,AC50,[5],41.7 nM (active)
same,AC50,[6],46.8 nM (active)
same,IC50,[7],83.3 nM (active)
Nc1nc(N)c2nc(-c3cccc(O)c3)c(-c3cccc(O)c3)nc2n1,outcome,[1],inactive
same,AC50,[2],14800 nM (active)
same,AC50,[3],6620 nM (active)
same,outcome,[4],inactive
same,outcome,[5],inactive
same,outcome,[6],inactive
same,outcome,[7],inactive
same,fold change,[8]; [17],0.972 (inactive)
same,fold change,[8]; [18],0.762
same,cell count,[8]; [19],7630
same,cell count,[8]; [20],7850
same,z-score,[9]; [21],-0.482 (inactive)
same,z-score,[9]; [22],0.936
CN(C)c1ccc(C(=O)NCCCCCCC(=O)NO)cc1,AC50,[1],1480 nM (active)
same,AC50,[2],743 nM (active)
same,AC50,[3],1050 nM (active)
same,AC50,[4],934 nM (active)
same,AC50,[5],934 nM (active)
same,AC50,[6],1180 nM (active)
same,fold change,[8]; [17],0.925 (inactive) and 1.16 (inactive)
same,fold change,[8]; [18],1.2 and 1.01
same,cell count,[8]; [19],3030 and 2210
same,cell count,[8]; [20],3270 and 1910
same,z-score,[9]; [21],1.18 (inactive)
same,z-score,[9]; [22],0.973
same,inhibition,"[10]; at 0.5 µM, stronger effect = higher value",-18.1% (inactive)
same,inhibition,"[10]; measured here: combination with BGB IC20, at 0.005 µM",-25.6%
same,inhibition,"[10]; measured here: combination with BGB IC40, at 0.005 µM",-22.1%
same,inhibition,"[10]; measured here: combination with BGB IC40, at 0.05 µM",-25.8%
same,inhibition,"[10]; measured here: combination with cisplatin, at 0.5 µM, stronger effect = higher value",-23.5%
same,inhibition,"[10]; measured here: combination with cisplatin, at 5 µM, stronger effect = higher value",107%
same,inhibition,"[11]; BGB combo, at 5 µM",97.7%
same,inhibition,[11]; at 0.5 µM,36.1% (inactive)
same,inhibition,"[11]; cisplatin combo, at 5 µM",99.4%
same,inhibition,"[11]; measured here: with BGB IC20 combination, at 0.5 µM",24.9%
same,inhibition,"[11]; measured here: with cisplatin IC20 combination, at 0.5 µM",50.9%
same,inhibition,"[11]; single agent, at 5 µM",99.1%
same,inhibition,"[12]; BGB IC20 combo, at 0.005 µM",6.17%
same,inhibition,"[12]; BGB IC40 combo, at 0.005 µM",7.19%
same,inhibition,"[12]; BGB IC40 combo, at 0.05 µM",87.6%
same,inhibition,[12]; at 0.5 µM,-20.5% (inactive)
same,inhibition,"[12]; cisplatin combo, at 0.05 µM",87.3%
same,inhibition,"[12]; cisplatin combo, at 0.5 µM",-6.9%
same,inhibition,"[12]; cisplatin combo, at 5 µM",-44.2%
same,inhibition,"[12]; measured here: 5 uM single agent, at 5 µM",-34.3%
same,inhibition,[13]; at 0.5 µM,28.6% (inactive)
same,inhibition,"[13]; measured here: with BGB IC20, at 0.5 µM",18.8%
same,inhibition,"[13]; measured here: with BGB IC20, at 5 µM",95.5%
same,inhibition,"[13]; measured here: with cisplatin IC20, at 0.5 µM",33.4%
same,inhibition,"[13]; measured here: with cisplatin IC20, at 5 µM",99.7%
same,inhibition,"[13]; single agent, at 5 µM",97.7%
same,inhibition,[14]; at 0.5 µM,5.27% (inactive)
same,inhibition,"[14]; measured here: BGB combination, at 0.5 µM",-2.54%
same,inhibition,"[14]; measured here: BGB combination, at 5 µM",46.7%
same,inhibition,"[14]; measured here: cisplatin combination, at 0.5 µM",-2.21%
same,inhibition,"[14]; measured here: cisplatin combination, at 5 µM",47.8%
same,inhibition,[15]; at 0.5 µM,27.2% (inactive)
same,inhibition,"[15]; cisplatin combination, at 0.5 µM",48.8%
same,inhibition,"[15]; cisplatin combination, at 5 µM",101%
same,inhibition,"[15]; measured here: BGB IC40 combination 0.05 uM, at 0.05 µM",2.96%
same,inhibition,"[15]; single agent, at 5 µM",104%
same,inhibition,[16]; at 0.5 µM,31.7% (inactive)
same,inhibition,"[16]; cisplatin combo, at 5 µM",93.3%
same,inhibition,"[16]; measured here: BGB IC40 combination, at 0.05 µM",-8.02%
same,inhibition,"[16]; measured here: combination with cisplatin, at 0.5 µM",62.9%
same,inhibition,"[16]; single agent, at 5 µM",89%
